AC50 and outcome data for 19 compounds are collected here from PubChem BioAssay (EPA / NIEHS).

Inconclusive results are not listed. Some compounds were tested as several samples or in several runs, with calls that do not always agree. Calls of active or inactive are those of the source. How the source made its calls, unless noted: active means hit-call score of the fitted dose curve at least 0.9, where 1 is the maximum; inconclusive means response in the unintended direction; inactive means score below 0.9.

Test [1] concerns the target Cytochrome P450 2C19 (Homo sapiens) (UniProt P33261). Put plainly: NVS_ADME_hCYP2C19: NovaScreen (NVS) CYP450-related Enzyme Activity (ADME) Assay for human CYP2C19 (AID 2283113).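 Further: potency for inhibition seen as loss of fluorescent signal.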 In short, it runs like this:
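Compounds first screened in duplicate at 10 uM, then confirmed in concentration series. Insect-cell-expressed human CYP2C19 turned over a fluorogenic substrate, and fluorescence was read after 1 h. Inhibition taken as signal loss relative to acetonitrile.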

Test [2] concerns the target Estrogen receptor (Homo sapiens) + Estrogen receptor beta (Homo sapiens) (UniProt P03372+Q92731). As to the kind of experiment: OT_ER_ERaERb_1440: Odyssey Thera (OT) 24-hour HEK293T Protein-Complementation Assay for Estrogen Receptor-alpha/-beta Homodimer (AID 2283356).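 Further: heteromer of ER alpha and ER beta binding domains; hits raise reporter fluorescence and both agonists and antagonists give an increase.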 Summed up:
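Fragment complementation between ER alpha (310-547) and ER beta (263-489) ligand-binding domains in HEK293T cells; signal read 24 h post-dosing by laser scanning cytometer. Gain of fluorescence relative to DMSO fitted.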

Test [3] concerns the target D(1A) dopamine receptor (Homo sapiens) (UniProt P21728). Put plainly: NVS_GPCR_hDRD1: NovaScreen (NVS) G Protein-Coupled Receptor Assay for human Dopamine Receptor D1 (DRD1) (AID 2283269). Summed up: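 Radioligand displacement binding on membranes/protein extracted from HEK293 expressing human D1, cell-free; read 1 h after dosing by filter-based scintillation counting. Primary screen in duplicate at 25 uM, actives followed up in concentration series; signal loss versus DMSO baseline.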

For test [4], the target named is Sodium channel protein type 1 subunit alpha (Rattus norvegicus) (UniProt P04774). As to the kind of experiment: NVS_IC_rNaCh_site2: NovaScreen (NVS) Ion Channel Assay for rat Sodium Channel, Site 2 (NaCh) (AID 2283322).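 Further: hit means loss of radioligand binding signal relative to DMSO so AC50 marks displacement.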 In short, it runs like this:
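Initial duplicate single-point testing at 25 uM, followed by concentration-response runs for actives. Binding of radioligand to rat forebrain membranes quantified after 1 h via filter-based radiodetection.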

For test [5], the target named is guinea pig Sigma Receptor, Non-selective Binding, SIGMAR1 (gene 100135589) (UniProt Q60492). Put plainly: NVS_OR_gSIGMA_NonSelective: NovaScreen (NVS) Nuclear Receptor Binding Assay for guinea pig Sigma Receptor, Non-selective Binding (AID 2283367). In short, it runs like this:
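Membranes from guinea pig brain incubated with radioligand and test chemical for 1 h, then filtered and scintillation-counted. Duplicate primary testing at 25 uM, with concentration-series follow-up for actives.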

The subject of test [6] is guinea pig Dopamine Transporter (DAT), gene 100714898. Put plainly: NVS_TR_gDAT: NovaScreen (NVS) Transporter Assay for guinea pig Dopamine Transporter (DAT) (AID 2283369).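 Further: active compounds lower bound radioligand signal relative to DMSO.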 In short, it runs like this:
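Radioligand displacement on membranes from guinea pig striatum, 2 h exposure, bound label counted by filtration and scintillation. Tested at 25 uM in duplicate, then actives in concentration series to 50 uM; DMSO as negative control.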

Test [7] can be described thus: CCTE_Shafer_MEA_dev_bursting_electrodes_number: CCTE's Neural Network Formation Assay for Number of Bursting Electrodes, Shafer Lab (AID 2284043). In short, it runs like this:
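Rat cortical primary neurons, 48-well MEA, 16 electrodes/well; dosing DIV 0–12, re-dosed with full media change DIV 5, 9. Recordings DIV 5/7/9/12, AxIS adaptive spike detector; bursting electrode = ≥1 burst/2 min. AUC across days; loss of signal vs DMSO.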

Test [8] in a line: CCTE_Shafer_MEA_acute_AB: CCTE's Alamar Blue Assay for Cytotoxicity in the Neural Acute Assay, Shafer Lab (AID 2284069).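 Further: active compounds lower the viability signal compared with DMSO wells.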 In short, it runs like this: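 Primary rat cortical neurons on MEA plates, exposed acutely after baseline recording on day 13 or 15 post-plating. Viability by CellTiter Blue resazurin reduction (1:6 reagent dilution), fluorescence 544/590 nm; loss of signal versus DMSO.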
(In general: Resazurin is reduced to fluorescent resorufin, in cell work by metabolically active cells.)

Test [9] can be described thus: CCTE_Mundy_HCI_hNP1_CellTiter: CCTE's Cell Titer-Glo 2 Assay in human neuroprogenitor cells for Viability, Mundy Lab (AID 2284241). In short, it runs like this: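 Viability read as luminescent ATP content (CellTiter-Glo, 30 min room temperature) twenty-four hours after dosing, relative to DMSO. Cells: WA09-derived hNP1 neuroprogenitors on poly-L-ornithine/laminin, plated 40 to 44 hours before chemical.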
Background: In ATP-based viability assays light output follows the ATP content of the culture.

Test [10] can be described thus: IUF_NPC5_oligodendrocyte_differentiation_120hr: Leibniz Research Institute for Environmental Medicine (IUF) 120-hour Oligodendrocyte Differentiation Assay (NPC5) (AID 2284304).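 Further: primary human fetal neural progenitor spheres plated to migrate and differentiate.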 In short, it runs like this: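 Oligodendrocyte differentiation scored as O4-positive cells, found by CNN image analysis, as percent of Hoechst-stained nuclei in the migration area. Scoring followed 5 days of exposure of plated hNPC neurospheres differentiating in DMEM/F12 N2 medium at 37C, with compound refreshed at day 3.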

The nature of test [11]: CEETOX_H295R_OHPROG: CeeTox H295R High-throughput Steroidogenesis Assay for OH-Progesterone (OHPROG) (AID 2283435; active means hit-call score of the fitted dose curve at least 0.9, where 1 is the maximum; inactive means score below 0.9;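 on AC50: 17alpha-hydroxyprogesterone secreted into medium measured by HPLC-MS/MS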). The following applies: actives raise or lower the signal. Summed up:
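Medium steroid levels read by LC-MS/MS after 48 h chemical treatment (0.1% DMSO) of human adrenal H295R cells that had been forskolin-primed (10 uM, 48 h). Gain or loss fitted against DMSO; MTT cytotoxicity checked per well.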

Test [12] in a line: CEETOX_H295R_PROG: CeeTox H295R High-throughput Steroidogenesis Assay for Progesterone (PROG) (AID 2283442; active means hit-call score of the fitted dose curve at least 0.9, where 1 is the maximum; inactive means score below 0.9;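 on AC50: human H295R adrenal cells primed with 10 µM forskolin before dosing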). The following applies: actives raise or lower the signal. In short, it runs like this:
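Progesterone secreted by human H295R cells was measured by LC-MS/MS following 48 h chemical exposure at 0.1% DMSO, preceded by 48 h forskolin (10 uM) stimulation. Same-well MTT viability; cytotoxic concentrations diluted 10- or 100-fold and retested.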

In test [13] the target is mouse Estrogen Receptor alpha (Era), Esr1 (gene 13982) (UniProt P19785). Put plainly: NVS_NR_mERa: NovaScreen (NVS) Nuclear Receptor Binding Assay for mouse Estrogen Receptor alpha (Era) (AID 2283378).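 Further: hit means loss of bound radioligand signal relative to DMSO.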 Summed up:
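Filter radiodetection of radioligand displacement from extracted receptor protein, measured 18 h post-dose. Single 25 uM concentration in duplicate initially, with concentration-series follow-up. Binding loss fitted relative to DMSO.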

The nature of test [14]: CCTE_Deisenroth_5AR_NBTE_donor: CCTE's 5alpha-reductase NanoBRET Target Engagement Assay […], Deisenroth Lab (AID 2284319; active means hit-call score of the fitted dose curve at least 0.9, where 1 is the maximum; inactive means score below 0.9). The following applies: actives raise or lower the signal. Summed up: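 HEK293T cells transiently expressing SRD5A2-NanoLuc, exposed 5 h to chemicals (8 points, 10 nM - 29.9 uM), with testosterone tracer for the final 2 h. Donor luminescence at 460 nm read after Nano-Glo substrate plus extracellular NanoLuc inhibitor; bidirectional fit versus DMSO.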
(In general: Bioluminescence resonance energy transfer reports proximity on the nanometre scale.)

Test [15] in a line: CCTE_Deisenroth_5AR_NBTE_acceptor: CCTE's 5alpha-reductase NanoBRET Target Engagement Assay - Autofluorescence Screen, Deisenroth Lab (AID 2284321; active means hit-call score of the fitted dose curve at least 0.9, where 1 is the maximum; inactive means score below 0.9). The following applies: actives raise or lower the signal. Summed up: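 Acceptor-channel fluorescence flags artifacts, with excitation fixed at 460 nm. Nominal 100 uM chemical samples were read in triplicate runs, and signal changes were fitted in both directions relative to DMSO.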

For test [16], the system named is SRD5A2 (gene 6716). As to the kind of experiment: CCTE_Deisenroth_5AR_NBTE_ratio: CCTE's 5alpha-reductase NanoBRET Target Engagement Assay - Ratio, Deisenroth Lab (AID 2284322; active means hit-call score of the fitted dose curve at least 0.9, where 1 is the maximum; inactive means score below 0.9). The following applies: actives raise or lower the signal. Summed up:
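HEK293T cells transiently expressing an SRD5A2-NanoLuc fusion (20 h post-transfection) were exposed to test chemical (10 nM - 29.9 uM, 8 points) for 3 h, then testosterone tracer for a further 2 h. Acceptor/donor BRET ratio was fitted bidirectionally against DMSO baseline.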

Test [17] is described as follows: STM_H9_OrnCyssISnorm_ratio: Stemina devTOX quickPredict H9 human embryonic stem cell (hESC)-based Assay for Ornithine (ORN):Cystine (CYSS) Ratio (AID 2283714). Summed up: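 UPLC-HRMS of spent media: ORN/CYSS ratio of internal-standard-normalized percentages, DMSO (0.1%) baseline. Pluripotent H9 hESCs, 72h exposure, daily re-dosing with fresh media; last 24h media collected.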

Test [18] in a line: STM_H9_NormalizedViability: Cytotoxicity Assessment at 120 hours in the Stemina devTOX quickPredict H9 human embryonic stem cell (hESC)-based Assay (AID 2283784). In short, it runs like this:
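Viability endpoint: background-corrected CellTiter-Fluor RFU expressed relative to the 0.1% DMSO mean on each plate. Undifferentiated H9 cells were treated with daily re-dosing and media change, and loss of signal was fitted.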

Read-out in test [19]: Interferon-inducible T-cell alpha chemoattractant (ITAC), CXCL11 (gene 6373)
Put plainly: BSK_hDFCGF_ITAC: BioMAP Diversity Plus: hDFCGF Assay for Interferon-inducible T-cell alpha chemoattractant (ITAC) Biomarker Activity (AID 2284251; active means hit-call score of the fitted dose curve at least 0.9, where 1 is the maximum; inactive means score below 0.9). The following applies: primary human foreskin fibroblasts. In short, it runs like this:
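Measured by ELISA, the chemokine level serves as the endpoint in human skin fibroblast primary cultures 24 h after compound addition. Increases relative to DMSO-treated wells define activity.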

Read-out in test [20]: Matrix Metallopeptidase 9 (MMP9), MMP9 (gene 4318)
Put plainly: BSK_BE3C_MMP9: BioMAP Diversity Plus: BE3C Assay for Matrix Metallopeptidase 9 (MMP9) Biomarker Activity (AID 2284283; active means hit-call score of the fitted dose curve at least 0.9, where 1 is the maximum; inactive means score below 0.9). The following applies: primary human bronchial epithelial cells. In short, it runs like this: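 MMP9 is measured by ELISA after a 24 h compound exposure of primary human bronchial epithelial cultures. Parallel SRB staining gives overt cytotoxicity. Values fitted in the positive direction against DMSO.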

mouse Estrogen Receptor alpha (Era), Esr1 (gene 13982), sequence (P19785 whole entry, looked up): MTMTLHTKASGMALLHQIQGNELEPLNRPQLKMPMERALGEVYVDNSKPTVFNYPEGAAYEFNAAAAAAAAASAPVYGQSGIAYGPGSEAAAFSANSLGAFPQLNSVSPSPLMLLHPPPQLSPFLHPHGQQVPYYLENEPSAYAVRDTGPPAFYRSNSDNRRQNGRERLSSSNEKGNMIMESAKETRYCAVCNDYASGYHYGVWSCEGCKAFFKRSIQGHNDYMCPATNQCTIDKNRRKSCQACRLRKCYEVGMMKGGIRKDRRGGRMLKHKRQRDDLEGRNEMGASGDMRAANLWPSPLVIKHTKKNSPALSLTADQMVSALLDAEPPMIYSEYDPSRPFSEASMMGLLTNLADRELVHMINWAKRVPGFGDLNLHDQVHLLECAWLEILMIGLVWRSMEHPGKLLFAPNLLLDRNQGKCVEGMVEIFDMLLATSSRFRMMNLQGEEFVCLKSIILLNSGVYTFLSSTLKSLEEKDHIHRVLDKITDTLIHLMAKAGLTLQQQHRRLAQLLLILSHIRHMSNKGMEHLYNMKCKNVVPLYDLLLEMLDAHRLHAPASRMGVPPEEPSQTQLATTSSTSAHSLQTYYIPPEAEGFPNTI
D(1A) dopamine receptor (Homo sapiens), sequence (P21728 whole entry, looked up): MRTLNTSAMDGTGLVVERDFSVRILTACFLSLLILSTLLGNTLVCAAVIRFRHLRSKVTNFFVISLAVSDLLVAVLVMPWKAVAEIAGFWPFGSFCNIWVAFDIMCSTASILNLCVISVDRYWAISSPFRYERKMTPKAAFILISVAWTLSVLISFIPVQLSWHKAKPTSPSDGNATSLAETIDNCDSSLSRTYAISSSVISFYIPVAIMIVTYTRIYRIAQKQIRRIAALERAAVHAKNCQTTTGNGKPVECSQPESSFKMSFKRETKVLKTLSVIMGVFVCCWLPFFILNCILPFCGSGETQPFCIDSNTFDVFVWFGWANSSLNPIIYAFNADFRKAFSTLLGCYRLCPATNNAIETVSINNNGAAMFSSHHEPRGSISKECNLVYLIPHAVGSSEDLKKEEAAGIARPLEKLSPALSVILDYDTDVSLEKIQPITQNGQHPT
Estrogen receptor (Homo sapiens) + Estrogen receptor beta (Homo sapiens), sequence (P03372 whole entry, looked up, the tested form may be a part): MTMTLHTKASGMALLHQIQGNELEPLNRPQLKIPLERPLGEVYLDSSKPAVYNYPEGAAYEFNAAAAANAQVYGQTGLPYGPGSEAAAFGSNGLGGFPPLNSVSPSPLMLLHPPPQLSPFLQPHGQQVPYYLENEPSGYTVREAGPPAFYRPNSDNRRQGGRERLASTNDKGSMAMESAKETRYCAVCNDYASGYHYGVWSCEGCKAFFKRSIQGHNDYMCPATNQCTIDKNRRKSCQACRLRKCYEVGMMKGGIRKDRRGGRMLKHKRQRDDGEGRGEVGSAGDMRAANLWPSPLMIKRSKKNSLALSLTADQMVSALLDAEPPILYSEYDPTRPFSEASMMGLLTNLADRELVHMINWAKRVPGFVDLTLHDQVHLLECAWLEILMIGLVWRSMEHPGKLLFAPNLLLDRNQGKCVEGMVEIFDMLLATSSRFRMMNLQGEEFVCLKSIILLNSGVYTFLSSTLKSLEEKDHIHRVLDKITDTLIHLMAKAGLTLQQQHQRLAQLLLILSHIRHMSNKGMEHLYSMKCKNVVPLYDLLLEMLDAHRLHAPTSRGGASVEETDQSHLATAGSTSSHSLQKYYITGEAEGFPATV
Estrogen receptor (Homo sapiens) + Estrogen receptor beta (Homo sapiens), sequence (Q92731 whole entry, looked up, the tested form may be a part): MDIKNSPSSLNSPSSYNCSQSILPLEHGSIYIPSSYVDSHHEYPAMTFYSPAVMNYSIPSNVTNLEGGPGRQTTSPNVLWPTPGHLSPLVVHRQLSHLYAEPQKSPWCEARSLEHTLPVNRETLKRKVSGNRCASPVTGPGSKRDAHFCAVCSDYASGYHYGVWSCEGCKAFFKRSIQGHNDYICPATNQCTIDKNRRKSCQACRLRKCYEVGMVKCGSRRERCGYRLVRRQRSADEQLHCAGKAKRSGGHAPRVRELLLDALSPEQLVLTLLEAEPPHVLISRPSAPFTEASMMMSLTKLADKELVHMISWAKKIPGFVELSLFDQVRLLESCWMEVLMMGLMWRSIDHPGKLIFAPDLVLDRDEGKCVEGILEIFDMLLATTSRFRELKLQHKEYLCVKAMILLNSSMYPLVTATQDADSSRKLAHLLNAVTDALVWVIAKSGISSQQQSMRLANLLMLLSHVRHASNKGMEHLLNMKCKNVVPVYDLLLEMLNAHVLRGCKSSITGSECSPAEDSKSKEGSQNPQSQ
guinea pig Sigma Receptor, Non-selective Binding, SIGMAR1 (gene 100135589), sequence (Q60492 whole entry, looked up): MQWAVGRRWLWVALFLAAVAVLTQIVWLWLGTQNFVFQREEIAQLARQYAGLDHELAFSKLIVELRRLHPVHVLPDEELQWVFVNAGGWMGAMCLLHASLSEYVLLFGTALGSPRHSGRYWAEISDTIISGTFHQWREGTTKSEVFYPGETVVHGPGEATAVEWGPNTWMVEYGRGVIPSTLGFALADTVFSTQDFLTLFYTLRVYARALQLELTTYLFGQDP

In general, AC50 refers to the concentration giving half of the maximal activity seen. Consider `CN(C)c1ccc(C(c2ccccc2)c2ccc(N(C)C)cc2)cc1`, for which the AC50 in [1] is 0.356 µM (active).
For the compound `CCCCCCC1CCC(=O)O1` (stereo not given), in [2], the result was inactive.
Regarding `CN(C)CCC(c1ccc(Cl)cc1)c1ccccn1` (stereo not given), the AC50 in [3] was 12.1 µM (active); in test [4] it was 3.21 µM (active); in test [5], 3.14 µM (active); in [6], 3.05 µM (active). Also, the outcome in test [7], in test [8], in test [9] and in test [10] was inactive.
Take `C=C1CC[C@H]2C[C@@H]1C2(C)C`: in test [2], the result was inactive.
As for `CCCCOC(=O)COc1ccc(Cl)cc1Cl`, the half-maximal activity concentration (AC50) in test [11] is 74.6 µM (active). For the same compound, the compound was called inactive in [12].
Take `Cc1cc2nc3c(=O)[nH]c(=O)nc-3n(C[C@H](O)[C@H](O)[C@H](O)CO)c2cc1C`: the compound was classed as inactive in [13], in test [14] and in test [15]. Moreover, the AC50 in test [16] is 27.1 µM (active).
In the case of `Cc1cc(O)cc(C)c1Cl`, the AC50 in test [11] was 13.8 µM (active). Also, the compound was classed as inactive in test [12].
Regarding `Oc1cccc2ccccc12`, the AC50 in [17] is 7.48 µM (active). Further, the outcome in test [18] was inactive.
As for `COC(OC)C(C)c1ccccc1` (stereo not given), the outcome in test [13] was inactive.
With `O=C(O)/C=C\C(=O)O`, the result in test [14], in test [15] and in test [16] was inactive.
For the compound `CC[N+](CC)(CC(=O)Nc1c(C)cccc1C)Cc1ccccc1` (tested in a mixture with another compound), the result in test [17], in [18], in [19] and in test [20] was inactive.
Consider `CC1=NN(c2cc(Cl)c(S(=O)(=O)O)cc2Cl)C(=O)C1N=Nc1ccc(S(=O)(=O)O)cc1` (stereo not given), for which the compound was classed as inactive in test [14] and in [15]. For the same compound, in test [16], the AC50 was 10 µM (active).
Regarding `Sc1nc2ccccc2s1`, in [1], the concentration at half-maximal activity (AC50) was 5 µM (active).
For `CN(C)Cc1cc(C(C)(C)C)c(O)c(C(C)(C)C)c1`, the outcome in [17], in test [18], in test [19] and in [20] was inactive. The AC50 is 20 µM (active) in [19] and 10.7 µM (active) in test [20].
As to `CCCCCCCCCCCCCCCCCC[N+](C)(C)C`, the AC50 in [3] was 2.53 µM (active); in [5], 2.61 µM (active).
`Oc1ccc(Oc2ccccc2)cc1`: the AC50 in test [13] is 8.86 µM (active).
Consider `O=C(C(=O)c1ccccc1)c1ccccc1`, for which the compound was classed as inactive in test [4]. Besides, the AC50 in [6] was 3.77 µM (active).
For `NC(N)=Nc1nc(CSCCC(N)=NS(N)(=O)=O)cs1`, the call in test [7], in [8], in test [9] and in [10] was inactive.
With `c1ccc(CNc2ncnc3nc[nH]c23)cc1`, the compound was called inactive in [11]. Besides, the concentration at half-maximal activity (AC50) in [12] was 21.9 µM (active).
